# Screens deposited in PubChem BioAssay by National Center for Advancing Translational Sciences (NCATS).
# The list is not random: actives were taken first. Their share in the collection is about 11%.
# Gal4-VP16 FLuc – counter-screen for ROR gamma inhibitors: Gal4-VP16 reporter; Drosophila S2 Gal4-VP16 UAS-luciferase, luminescence, 20 h; Potency, µM (series often up to 53.6 µM), without a hit: top-dose activity, negative = inhibition, actives largely listed as inhibitors; 310,000 tested, 3.5% active; AID 2546;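 note: Gal4-VP16 expression switched on by copper sulfate through the metallothionein promoter; potency is the fitted concentration of half-maximal effect; % is set by controls: 0 for no effect and ±100 for the full control effect; nearly all actives have a fitted effect of over 50% in size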
# RORg inh – blocks mouse ROR gamma transcriptional activity; Potency, µM (doses to about 53.6 µM), inactives show top-dose activity change, negative = inhibition, actives largely listed as inhibitors; 310,000 tested, 5.4% active; Drosophila S2 Gal4-RORgamma UAS-luciferase reporter, 20 h; P51450; note: potency is the fitted concentration of half-maximal effect; % is set by controls: 0 for no effect and ±100 for the full control effect; nearly all actives have a fitted effect of over 60% in size
# Target sequence (P51450 whole entry, looked up, the tested form may be a part): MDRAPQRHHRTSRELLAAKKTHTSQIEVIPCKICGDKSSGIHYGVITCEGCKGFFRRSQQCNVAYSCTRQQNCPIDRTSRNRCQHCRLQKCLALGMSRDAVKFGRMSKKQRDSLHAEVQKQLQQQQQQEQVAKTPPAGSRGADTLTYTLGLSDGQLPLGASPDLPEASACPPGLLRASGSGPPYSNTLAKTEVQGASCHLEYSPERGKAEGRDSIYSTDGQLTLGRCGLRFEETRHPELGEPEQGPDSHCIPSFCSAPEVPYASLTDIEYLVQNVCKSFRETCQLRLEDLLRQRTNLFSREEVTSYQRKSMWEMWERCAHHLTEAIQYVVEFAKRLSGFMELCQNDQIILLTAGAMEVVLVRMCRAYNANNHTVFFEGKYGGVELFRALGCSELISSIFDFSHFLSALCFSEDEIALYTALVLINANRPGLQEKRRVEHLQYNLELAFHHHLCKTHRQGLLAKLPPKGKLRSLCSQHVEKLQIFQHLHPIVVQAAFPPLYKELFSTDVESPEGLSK
#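 A Gal4/UAS one-hybrid system in insect cells: metallothionein-promoter Gal4–ROR gamma fusion plus Photinus luciferase reporter. Copper sulfate 700 uM final, 20 hr ambient incubation, luminescent detection after 10 min with reagent.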
# MCF10A rereplic – induces DNA re-replication in MCF 10a normal breast cells. MCF 10A DNA re-replication, Hoechst nuclear intensity, 48 h. AID 624296. Potency, µM (highest dose often 46.1 µM), for inactives: at the top dose activity, positive = re-replication, hits mostly activators. 350,000 tested, 2.9% active; note: potency is the fitted concentration of half-maximal effect; % of control where 0% means no effect; nearly all actives have a fitted effect of over 50% in size
# IL1B secr inh – inflammasome signaling inhibition, IL-1 beta readout; THP-1 LPS/ATP IL-1B secretion, AlphaLISA, 16 h; hits give low values; activity change, % at 57.5 µM; 360,000 tested, 4.7% active; in the data active = activity change below about -50%; inconclusive = mostly about -30% to -49%; note: % is set by controls: 0 for no effect and ±100 for the full control effect
#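 Secreted IL-1B measured by AlphaLISA bead assay after 16 h compound exposure of THP-1 cells; compounds (final up to 57.5 uM) added 1 h before LPS (250 ng/mL) and ATP (1.25 mM) stimulation; lower signal means less secretion.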
# SW480 rereplic – inducers of DNA re-replication in SW480 colon cancer cells | SW480 DNA re-replication, Hoechst DNA content imaging, 48 h | Potency, µM (highest dose often 46.1 µM), for inactives: at the highest dose re-replication activation, most hits filed as activators | 340,000 tested, 1.8% active | AID 624297; note: potency is the fitted concentration of half-maximal effect; % of control where 0% means no effect; nearly all actives have a fitted effect of over 55% in size
#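 Readout is total intensity of Hoechst-stained nuclei, excited at 405 nm and collected at 500-530 nm. Compound treatment lasted 48 hr at 37 C in 5% CO2 before staining.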
# Active calls of the source: *; ? = inconclusive; nt = no result shown. Unless noted, calls come from the whole dose curve; as a rule, active = well fitted curve in the direction sought with a large enough effect; inconclusive = small, poorly fitted or top-dose-only effect, or another doubt; inactive = no such curve, though single readings can be large; an effect the other way counts as inactive or inconclusive.
SMILES,Gal4-VP16 FLuc,RORg inh,MCF10A rereplic,IL1B secr inh,SW480 rereplic
CCCCN(C(=O)c1cc2c(s1)CCCCC2)c1c(N)n(CC(C)C)c(=O)[nH]c1=O,nt,nt,5%,-2,0%
CCCCOc1ccc(S(=O)(=O)NC(=O)C2(C)CCN2C(=O)c2cccc(F)c2)cc1 (stereo unspecified),nt,nt,nt,1,nt
O=C1NC(=Nc2ccc(O)cc2)S/C1=C/c1ccco1,11%,-1%,4.6µM*,19,2.9µM*
Cc1cc(Nc2ccccc2)nc2cc(O)ccc12,-12%,?,21µM*,29,?
COc1ccccc1CNC(=O)CSC1=NCCS1,20%,0%,?,-17,?
COc1ccc(C/C(C)=N/NC(=S)Nc2ccc(C(C)C)cc2)cc1,?,4.5µM*,-1%,24,1%
C[C@@H]1CN([C@@H](C)CO)C(=O)c2c(c3ccccc3n2C)-c2ccccc2CO[C@H]1CN(C)C(=O)[C@H](C)c1ccccc1,nt,nt,nt,-14,nt
COc1cc2nc(N3CCN(c4cc(C)ccc4C)CC3)nc(N)c2cc1OC,16µM*,16µM*,6.5µM*,-97*,?
C[C@@H](N)C(=O)NC[C@H]1CC[C@H](C(=O)N[C@@H](Cc2ccccc2)C(=O)O)CC1,2%,0%,-23%,-1,?
CC1CCN(c2nc(-c3ccco3)c3c(c2C#N)CC(C)(C)OC3)CC1,-83%,?,?,35,1%
O=C(N/N=C/c1ccccn1)c1ccc([N+](=O)[O-])cc1Cl,?,11µM*,-2%,14,-4%
CC(=O)C1=C(C)OC(N)=C(C#N)C1c1cc([N+](=O)[O-])ccc1Cl (stereo unspecified),-9%,-10%,?,-62*,3.3µM*
O=C(NC(=S)Nc1nc2c(ccc3ccccc32)s1)c1cccs1,3.2µM*,2.5µM*,11%,0,-6%
COc1ccc(-n2c(=O)c(-c3ccc(F)c(F)c3)nc3cncnc32)cc1,-4%,-1%,nt,nt,nt
CN(C)c1ccc(CNC(=O)C2Cc3c(-c4ccccc4Oc4ccccc4)ccnc3O2)cc1 (stereo unspecified),nt,nt,nt,-8,nt
COc1ccc(C(NC(=O)C2CCN(CCOc3ccc(Cl)cc3)CC2)c2cccs2)cc1 (stereo unspecified),nt,nt,nt,-71*,nt
OCCNCc1cccc(-c2ccccc2)c1O,nt,nt,-8%,-8,-6%
COc1ccc(C=C(C(C)=O)C(=O)c2ccccc2)cc1,nt,nt,nt,-94*,nt
C=CCn1c(NCc2cc(Cl)ccc2O)nc2ccccc21,-4%,37%,?,-69*,?
COc1cc(OC)nc(-n2ncc(Br)c(Br)c2=O)n1,4.5µM*,2.2µM*,4.6µM*,-96*,7%
CCCCOc1cccc(C(=O)NC(=S)Nc2cccc(C(F)(F)F)c2)c1,2.8µM*,4.5µM*,24%,-9,?
CC(=O)Nc1cccc(Oc2ncnc3scc(-c4ccc(C(C)C)cc4)c23)c1,-2%,?,23µM*,-52*,?
Cc1cc(Cl)n2c(nc3ccccc32)c1C#N,?,3.2µM*,?,-100*,21µM*
O=C(Cc1ccc(Br)cc1)Nc1cccc(-c2cn3c(n2)SCC3)c1,3%,25%,?,-76*,?
COc1ccc(-c2sc(NC(C)=O)nc2-c2ccccc2)cc1,4%,14%,?,0,?
Cc1ccccc1NC(=O)c1ccc2ccccc2c1,-1%,36%,4%,-4,-5%
CSc1ccc(Cl)c(C(=O)NCCOc2ccccc2)c1,?,?,22%,?,5%
O=C(CCc1ccccc1)NC(NC(=S)Nc1cccc(Cl)c1)C(Cl)(Cl)Cl (stereo unspecified),10%,?,5.8µM*,-4,-11%
COC(C(=O)N/N=C(\C)CC(=O)Nc1ccc(Cl)cc1C)c1ccccc1 (stereo unspecified),-6%,-5%,3%,-6,-1%
